Values without a mark were called inactive. Calls of active or inactive are those of the source.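 The calls were made as follows: active = mean inhibition above 46.68%, the untreated control wells mean plus 3 SD; inactive = the rest.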

What is called inhibition is the relative decrease from the control value, in per cent.

The experiment deals with Nuclear receptor coactivator 1 (Homo sapiens) (UniProt Q15788). As to the kind of experiment: NCOA1 GAL4-fusion reporter inhibition – cell-based, luminescence, quadruplicate, confirmation (AID 588820).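 Also: 0% = DMSO wells and 100% = gossypol 36 µM treated wells.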 The following applies: HEK293 GAL4-SRC1 luciferase reporter, at 3.6 µM, hits give high values.
Sequence of Nuclear receptor coactivator 1 (Homo sapiens) (Q15788 whole entry, looked up, the tested form may be a part): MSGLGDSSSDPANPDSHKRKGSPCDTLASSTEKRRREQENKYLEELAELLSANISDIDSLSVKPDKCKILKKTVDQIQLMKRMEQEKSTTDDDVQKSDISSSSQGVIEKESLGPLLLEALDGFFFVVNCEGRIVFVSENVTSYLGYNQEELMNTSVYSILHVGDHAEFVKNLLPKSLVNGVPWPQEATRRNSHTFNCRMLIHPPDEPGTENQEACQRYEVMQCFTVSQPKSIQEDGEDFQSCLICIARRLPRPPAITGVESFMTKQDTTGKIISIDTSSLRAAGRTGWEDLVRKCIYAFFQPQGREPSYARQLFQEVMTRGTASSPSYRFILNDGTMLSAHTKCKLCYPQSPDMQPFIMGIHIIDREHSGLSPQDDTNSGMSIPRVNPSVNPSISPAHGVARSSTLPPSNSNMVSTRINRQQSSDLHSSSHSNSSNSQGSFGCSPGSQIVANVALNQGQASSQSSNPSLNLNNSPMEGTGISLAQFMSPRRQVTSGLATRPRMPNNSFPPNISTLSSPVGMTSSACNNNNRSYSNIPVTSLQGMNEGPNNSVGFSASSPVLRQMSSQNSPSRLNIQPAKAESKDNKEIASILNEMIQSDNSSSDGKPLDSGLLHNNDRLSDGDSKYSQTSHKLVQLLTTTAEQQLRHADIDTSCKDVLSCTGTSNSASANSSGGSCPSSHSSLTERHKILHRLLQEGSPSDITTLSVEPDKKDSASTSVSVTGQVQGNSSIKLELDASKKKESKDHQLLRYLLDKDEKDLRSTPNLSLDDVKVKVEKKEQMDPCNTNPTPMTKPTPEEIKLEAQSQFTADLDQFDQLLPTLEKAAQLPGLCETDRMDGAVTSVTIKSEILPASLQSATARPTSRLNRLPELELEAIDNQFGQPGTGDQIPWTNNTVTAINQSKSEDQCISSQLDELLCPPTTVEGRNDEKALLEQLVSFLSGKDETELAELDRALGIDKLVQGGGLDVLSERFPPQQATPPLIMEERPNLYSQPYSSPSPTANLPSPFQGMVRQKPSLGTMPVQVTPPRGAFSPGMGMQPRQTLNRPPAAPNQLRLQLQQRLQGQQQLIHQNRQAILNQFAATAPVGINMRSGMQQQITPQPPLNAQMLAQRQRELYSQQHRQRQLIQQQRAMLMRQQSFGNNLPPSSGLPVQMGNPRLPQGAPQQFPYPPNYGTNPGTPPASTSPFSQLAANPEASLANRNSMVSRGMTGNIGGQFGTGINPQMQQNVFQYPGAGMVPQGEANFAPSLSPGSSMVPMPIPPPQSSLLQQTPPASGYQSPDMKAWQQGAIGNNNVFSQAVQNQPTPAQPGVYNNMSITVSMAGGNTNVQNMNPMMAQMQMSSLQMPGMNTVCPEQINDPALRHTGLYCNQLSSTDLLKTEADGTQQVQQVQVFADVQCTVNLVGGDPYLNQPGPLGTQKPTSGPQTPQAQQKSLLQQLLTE
As for `NC(=S)NN=Cc1nccc2c(C(F)(F)F)cccc12`, the inhibition is 63.9% (active).

Regarding `Cc1ccsc1C(=O)OCC(=O)c1cc(C)n(CC2CCCO2)c1C` (centres undefined), the inhibition was 49.5% (active).

As for `CC(C)CC(=NNC(=O)c1ccncc1)c1cc(Cl)ccc1O`, the inhibition is 65.2% (active).

Take `CN(C)c1ccc(/C=C/c2ccc3c4ccccc4ccc3[n+]2-c2ccccc2)cc1`: the inhibition was 50.2% (active).

`Cc1ccc(C)c(S(=O)(=O)N2CCN(c3ncnc4sccc34)CC2)c1`: the inhibition is 57.9% (active).

As to `CC(C)c1ccc(/C=N/Nc2ccc(C(=O)O)cc2)cc1`, the inhibition was -72.5%.

`Cc1oc2c(F)c(F)c(F)c(F)c2c1S(=O)(=O)Nc1cccc(C(F)(F)F)c1`: the inhibition was 12.8%.

For the molecule `Cc1cccn2c(=O)c3cc(C(=O)NCCN4CCOCC4)c(=N)n(Cc4ccc(F)cc4)c3nc12`, the inhibition was 44.4%.

Turning to `COc1ccc(-c2cn[nH]c2-c2ccc(OCc3ccc([N+](=O)[O-])cc3)cc2O)cc1`, the inhibition is 39.1%.

In the case of `O=C(Nc1ccon1)c1nc[nH]c1C(=O)NCc1ccccc1`, the inhibition was 27.6%.

On to `CC(=NNC(=S)Nc1cccc(C)c1)c1ccccn1`, for which the inhibition is 1.68%.

Regarding `Cc1[nH]c(=O)c(C(=O)/C=C/c2ccccc2)c2c1CCCC2`, the inhibition is 70.5% (active).

Take `COC(=O)C12OCC34C(CC5C(C)=C(O)C(=O)CC5(C)C3C(O)C1O)OC(=O)C(OC(=O)C=C(C)C)C24` (centres undefined): the inhibition was 95.2% (active).

On to `CCCCCCn1c2c(c(=N)c3c1CCC3)CCC2`, for which the inhibition is 55.4% (active).

Regarding `COc1ccc(CCNc2ncnc3c2oc2ccccc23)cc1OC`, the inhibition is 2.85%.

Turning to `CN(C)c1ccc(CNC(=O)CCNS(=O)(=O)c2cc(Br)cnc2N)cc1`, the inhibition was 8.5%.

Regarding `O=C(c1ccccc1)c1c2c(cc3sc4ccccc4[n+]13)-c1cccc3cccc-2c13`, the inhibition was 29.4%.

In the case of `CC(=O)N1CCCc2cc(S(=O)(=O)N3CCCC(C(=O)N4CCN(c5cccc(Cl)c5)CC4)C3)ccc21` (centres undefined), the inhibition was 7.87%.

As to `OCCCNc1nccc(-c2cc(Nc3cccc(Cl)c3)ncn2)n1`, the inhibition was 83.5% (active).

As for `O=c1c2ccccc2sc2ccc(C#CC3(O)CCCCC3)cc12`, the inhibition was 76.2% (active).

Consider `COc1ccc(-c2oc3ccc(N4CCOCC4)cc3c2C#CCO)cc1`, for which the inhibition is -22.7%.

As to `O=C(Nc1ccc2c(c1)OCCO2)C1CCCC1`, the inhibition is -2.87%.

With `CC[C@H]1CN2CCc3cc(OC)c(OC)cc3[C@@H]2C[C@@H]1C[C@H]1NCCc2cc(OC)c(OC)cc21`, the inhibition was 92.6% (active).

Regarding `CC(=O)NC(c1ccc(Cl)cc1)c1ccc2cccnc2c1O` (centres undefined), the inhibition is 80% (active).

The record behind these values is PubChem BioAssay.
